Data: PubChem BioAssay
The source made the active and inactive calls.

Tests used:
[1] = tested on: PRMT1 (protein arginine N-methyltransferase 1); assay: small molecules binding arginine methyltransferase PRMT1 – biochemical, small-molecule microarray, 635 nm fluorescence, primary screen (AID 1088); details: higher = more signal;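 note: binding of Prmt1 protein to compounds spotted on small-molecule microarray slides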
[2] = growth effects on S. cerevisiae YJM789 – YJM789 clinical isolate, OD600, 24 h, basal, primary screen (AID 1089); details: higher = more signal, called active from +8 up or from −8 down;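 note: growth of clinical yeast isolate S. cerevisiae YJM 789 seeded 1000 cells per well; test concentration not given here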
[3] = S. pombe growth modifiers, basal conditions – strain 972, OD600, 24 h, no modulator, primary screen (AID 1090);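 note: basal condition with compound alone and no growth modifier present; test concentration not given here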; details: S. pombe 972 growth, higher = more signal, called active from +8 up or from −8 down
[4] = budding yeast growth modifiers under rapamycin – strain BY4716, OD600, 96 h, primary screen (AID 1091); note: test concentration not given here; details: S. cerevisiae BY4716 + rapamycin, higher = more signal, called active from +8 up or from −8 down
[5] = target: Torsin-1A-interacting protein 2 (Homo sapiens) (UniProt Q8NFQ8); assay: small molecules binding lysate-expressed LULL1 – cell lysate, human LULL1 lysate, 635/667 nm fluorescence, primary screen (AID 1092); details: small-molecule microarray, hLULL1 lysate binding, 635 nm fluorescence; higher = more signal;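 note: probe is lysate of COS7 cells overexpressing human LULL1; score merges per-feature 667 nm fluorescence with signal-to-noise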
Chain of Torsin-1A-interacting protein 2 (Homo sapiens) (Q8NFQ8 whole entry, looked up): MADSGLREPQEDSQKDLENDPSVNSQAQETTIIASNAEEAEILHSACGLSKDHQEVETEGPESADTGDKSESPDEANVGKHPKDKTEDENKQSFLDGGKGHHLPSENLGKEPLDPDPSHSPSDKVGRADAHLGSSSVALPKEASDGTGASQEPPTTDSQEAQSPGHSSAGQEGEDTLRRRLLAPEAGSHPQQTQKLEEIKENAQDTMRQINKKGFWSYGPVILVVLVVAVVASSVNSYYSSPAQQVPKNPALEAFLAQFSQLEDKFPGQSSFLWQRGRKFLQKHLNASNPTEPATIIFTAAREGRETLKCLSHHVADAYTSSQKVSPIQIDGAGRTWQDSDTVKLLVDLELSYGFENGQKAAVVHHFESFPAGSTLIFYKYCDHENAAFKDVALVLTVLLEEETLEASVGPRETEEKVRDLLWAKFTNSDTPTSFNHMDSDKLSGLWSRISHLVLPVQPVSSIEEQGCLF

[6] = optical density change of DRC41 E. coli – strain DRC41, OD650, 24 h, E. coli filamentation project, primary screen (AID 1093);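 note: MC1000 strain lacking acrAB efflux and sulA so SOS filamentation is blocked; test concentration not given here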; details: E. coli DRC41 growth, higher = more signal, called active from +8 up or from −8 down
[7] = probe aLefty2 binding to arrayed compounds – biochemical, biotinylated probe, 635/667 nm fluorescence, primary screen (AID 1094); details: small-molecule microarray, higher = more signal;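 note: score merges spot fluorescence near 667 nm with spot signal-to-noise ratio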
[8] = tested on: Noggin (protein binding on small-molecule microarray); assay: small molecules binding Noggin protein – biochemical, 635/667 nm fluorescence, primary screen (AID 1095); details: 635 nm fluorescence, higher = more signal;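 note: score merges 667 nm feature fluorescence with signal to noise over triplicate slides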
[9] = target: Neurogenic locus notch homolog protein 3 (Homo sapiens) (UniProt Q9UM47); assay: small molecules binding NOTCH3 protein – biochemical, 635/667 nm fluorescence, primary screen (AID 1096); details: small-molecule microarray, 635 nm fluorescence, higher = more signal
Chain of Neurogenic locus notch homolog protein 3 (Homo sapiens) (Q9UM47 whole entry, looked up): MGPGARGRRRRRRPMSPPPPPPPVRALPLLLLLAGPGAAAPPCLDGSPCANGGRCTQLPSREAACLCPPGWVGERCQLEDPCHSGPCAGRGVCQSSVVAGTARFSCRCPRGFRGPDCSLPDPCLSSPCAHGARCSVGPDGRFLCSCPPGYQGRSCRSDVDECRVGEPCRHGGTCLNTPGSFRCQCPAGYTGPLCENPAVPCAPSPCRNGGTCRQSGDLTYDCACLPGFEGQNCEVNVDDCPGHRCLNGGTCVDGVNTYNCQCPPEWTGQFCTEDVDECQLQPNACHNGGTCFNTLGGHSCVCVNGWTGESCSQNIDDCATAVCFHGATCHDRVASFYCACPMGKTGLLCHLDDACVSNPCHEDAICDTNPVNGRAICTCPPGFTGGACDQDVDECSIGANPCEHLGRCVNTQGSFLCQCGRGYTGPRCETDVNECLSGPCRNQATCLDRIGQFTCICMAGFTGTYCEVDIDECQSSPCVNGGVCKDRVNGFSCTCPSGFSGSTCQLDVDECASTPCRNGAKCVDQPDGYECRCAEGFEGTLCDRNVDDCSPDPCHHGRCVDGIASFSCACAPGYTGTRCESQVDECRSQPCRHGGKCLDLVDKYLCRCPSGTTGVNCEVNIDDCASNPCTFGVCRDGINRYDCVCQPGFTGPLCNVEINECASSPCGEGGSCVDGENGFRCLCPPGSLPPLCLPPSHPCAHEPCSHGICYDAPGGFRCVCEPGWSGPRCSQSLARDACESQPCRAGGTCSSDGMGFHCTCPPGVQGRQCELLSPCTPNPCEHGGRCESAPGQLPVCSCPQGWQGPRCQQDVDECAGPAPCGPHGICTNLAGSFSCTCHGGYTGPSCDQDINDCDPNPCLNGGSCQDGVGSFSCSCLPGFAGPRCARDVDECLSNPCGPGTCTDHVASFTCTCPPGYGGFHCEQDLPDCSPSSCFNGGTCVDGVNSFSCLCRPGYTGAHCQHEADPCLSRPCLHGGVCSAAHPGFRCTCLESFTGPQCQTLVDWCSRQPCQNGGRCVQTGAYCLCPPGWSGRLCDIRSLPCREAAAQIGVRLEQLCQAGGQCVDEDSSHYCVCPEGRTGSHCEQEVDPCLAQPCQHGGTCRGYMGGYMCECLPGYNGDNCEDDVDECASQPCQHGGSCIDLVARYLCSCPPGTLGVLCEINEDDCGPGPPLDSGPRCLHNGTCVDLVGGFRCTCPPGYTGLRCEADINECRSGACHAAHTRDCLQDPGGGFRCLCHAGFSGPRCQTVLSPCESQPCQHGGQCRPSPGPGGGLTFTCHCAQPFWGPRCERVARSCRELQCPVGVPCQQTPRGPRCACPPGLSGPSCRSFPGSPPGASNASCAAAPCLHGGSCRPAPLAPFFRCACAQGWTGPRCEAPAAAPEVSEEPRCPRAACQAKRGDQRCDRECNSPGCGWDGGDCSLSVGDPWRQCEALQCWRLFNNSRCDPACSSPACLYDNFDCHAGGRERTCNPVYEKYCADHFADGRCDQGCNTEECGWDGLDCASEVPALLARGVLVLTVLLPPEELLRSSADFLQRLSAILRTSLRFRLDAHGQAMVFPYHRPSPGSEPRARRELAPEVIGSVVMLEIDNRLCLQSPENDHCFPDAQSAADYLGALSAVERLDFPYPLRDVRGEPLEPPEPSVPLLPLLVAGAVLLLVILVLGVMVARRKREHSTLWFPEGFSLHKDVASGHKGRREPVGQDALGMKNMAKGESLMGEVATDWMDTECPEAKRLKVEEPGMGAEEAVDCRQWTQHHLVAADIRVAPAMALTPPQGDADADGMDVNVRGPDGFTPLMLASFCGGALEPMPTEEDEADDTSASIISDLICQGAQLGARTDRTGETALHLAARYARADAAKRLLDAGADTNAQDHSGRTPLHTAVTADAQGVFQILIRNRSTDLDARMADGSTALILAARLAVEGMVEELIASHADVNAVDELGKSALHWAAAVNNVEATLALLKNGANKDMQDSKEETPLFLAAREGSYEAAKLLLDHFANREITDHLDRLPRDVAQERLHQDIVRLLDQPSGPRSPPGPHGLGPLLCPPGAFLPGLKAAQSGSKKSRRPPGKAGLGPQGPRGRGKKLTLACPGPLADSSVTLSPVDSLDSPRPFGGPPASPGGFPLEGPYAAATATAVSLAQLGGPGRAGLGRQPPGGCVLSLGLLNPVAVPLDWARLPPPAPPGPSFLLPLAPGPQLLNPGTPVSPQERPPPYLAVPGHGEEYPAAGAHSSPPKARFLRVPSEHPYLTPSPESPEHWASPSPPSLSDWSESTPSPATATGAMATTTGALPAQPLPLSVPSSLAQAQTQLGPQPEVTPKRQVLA

[10] = probe aEGFR binding to arrayed compounds – biochemical, biotinylated probe, 635/667 nm fluorescence, primary screen (AID 1097); details: small-molecule microarray, higher = more signal;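 note: probe is a biotinylated anti-EGFR antibody binding compounds printed on slides; score combines fluorescence near 667 nm and signal to noise of each spot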
[11] = tested on: Plasmodium falciparum Sir2 (PF13_0152, Sir2A); assay: Plasmodium falciparum Sir2A binding compounds – biochemical, small-molecule microarray, 635 nm fluorescence, primary screen (AID 1098); details: fluorescence 635 nm, higher = more signal;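 note: score merges spot fluorescence intensity with its signal-to-noise ratio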
[12] = probe aDKK1 binding to arrayed compounds – biochemical, biotinylated probe, 635/667 nm fluorescence, primary screen (AID 1099); details: small-molecule microarray, higher = more signal;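 note: score merges 667nm spot fluorescence with signal to noise across triplicate slides; reference of the scale not given here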
[13] = probe aCHRDL2 binding to arrayed compounds – biochemical, biotinylated probe, 635/667 nm fluorescence, primary screen (AID 1100); details: small-molecule microarray, higher = more signal
[14] = change in splice reporter luminescence, either direction, cell-based, HEK293, spliceosome inhibition project, primary screen (AID 1101); details: HEK293 splicing luciferase reporter, 24 h, higher = more signal, called active from +8 up or from −8 down;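 note: HEK293 cells carrying a splicing-competent luciferase reporter gene; test concentration not given here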
[15] = target: Fibroblast growth factor 10 (Homo sapiens) (UniProt O15520); assay: compounds binding fibroblast growth factor 10 – biochemical, small-molecule microarray, 635 nm fluorescence, primary screen (AID 1102); details: FGF10 binding, fluorescence 635 nm, higher = more signal
Chain of Fibroblast growth factor 10 (Homo sapiens) (O15520 whole entry, looked up): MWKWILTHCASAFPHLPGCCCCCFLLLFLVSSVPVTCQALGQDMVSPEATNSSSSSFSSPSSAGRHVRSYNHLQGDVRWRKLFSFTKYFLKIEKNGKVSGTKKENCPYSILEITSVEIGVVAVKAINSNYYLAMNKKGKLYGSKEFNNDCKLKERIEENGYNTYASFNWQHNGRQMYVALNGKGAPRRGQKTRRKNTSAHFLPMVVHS

[16] = tested on: glycogen synthase kinase-3 (GSK3A per assay name; protocol says GSK3B); assay: compounds binding glycogen synthase kinase-3 – biochemical, small-molecule microarray, 635 nm fluorescence, GSK3A, primary screen (AID 1103); details: fluorescence 635 nm, higher = more signal; note: the record names both GSK3A and GSK3B
[17] = target: Epidermal growth factor receptor (Homo sapiens) (UniProt P00533); assay: compounds binding epidermal growth factor receptor – biochemical, small-molecule microarray, 635 nm fluorescence, primary screen (AID 1104); details: EGFR binding, higher = more signal;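 note: score merges 667 nm emission intensity with spot signal to noise over triplicate slides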
Chain of Epidermal growth factor receptor (Homo sapiens) (P00533 whole entry, looked up): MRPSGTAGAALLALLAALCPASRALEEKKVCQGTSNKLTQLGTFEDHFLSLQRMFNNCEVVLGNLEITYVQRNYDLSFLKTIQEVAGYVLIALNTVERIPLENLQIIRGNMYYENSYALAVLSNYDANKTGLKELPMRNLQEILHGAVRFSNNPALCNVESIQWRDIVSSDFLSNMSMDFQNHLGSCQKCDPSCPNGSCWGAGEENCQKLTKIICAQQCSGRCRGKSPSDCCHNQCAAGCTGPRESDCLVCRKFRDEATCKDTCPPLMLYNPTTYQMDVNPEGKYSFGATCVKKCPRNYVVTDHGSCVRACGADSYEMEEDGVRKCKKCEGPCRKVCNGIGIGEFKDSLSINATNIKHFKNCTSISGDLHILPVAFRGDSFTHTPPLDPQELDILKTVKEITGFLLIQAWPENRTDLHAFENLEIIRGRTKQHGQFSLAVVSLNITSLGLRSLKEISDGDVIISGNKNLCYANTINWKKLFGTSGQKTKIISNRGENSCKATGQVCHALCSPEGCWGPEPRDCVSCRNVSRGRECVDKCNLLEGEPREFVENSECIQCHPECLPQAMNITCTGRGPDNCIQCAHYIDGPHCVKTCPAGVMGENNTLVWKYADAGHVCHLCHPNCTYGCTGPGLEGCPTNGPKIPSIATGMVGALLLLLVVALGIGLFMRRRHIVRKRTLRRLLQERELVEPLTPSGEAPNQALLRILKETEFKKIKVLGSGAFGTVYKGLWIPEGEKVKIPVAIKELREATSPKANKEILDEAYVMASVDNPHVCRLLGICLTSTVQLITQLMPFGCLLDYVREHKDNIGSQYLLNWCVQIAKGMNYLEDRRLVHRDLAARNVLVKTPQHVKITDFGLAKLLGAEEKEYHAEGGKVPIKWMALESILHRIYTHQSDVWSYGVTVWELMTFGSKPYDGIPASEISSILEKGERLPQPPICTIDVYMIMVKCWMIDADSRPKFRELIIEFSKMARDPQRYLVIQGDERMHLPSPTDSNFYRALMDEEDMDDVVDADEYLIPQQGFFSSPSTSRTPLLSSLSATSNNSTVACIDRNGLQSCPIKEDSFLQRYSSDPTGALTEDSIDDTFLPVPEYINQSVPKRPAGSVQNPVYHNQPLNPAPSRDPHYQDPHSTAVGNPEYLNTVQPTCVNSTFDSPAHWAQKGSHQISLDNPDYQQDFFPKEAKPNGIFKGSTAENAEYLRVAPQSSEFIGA

[18] = target: Follistatin-related protein 3 (Homo sapiens) (UniProt O95633); assay: compounds binding follistatin-related protein 3 – biochemical, small-molecule microarray, 635 nm fluorescence, primary screen (AID 1105); details: FSTL3 binding, higher = more signal;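 note: score merges emission near 667 nm and signal to noise per printed spot across three slides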
Chain of Follistatin-related protein 3 (Homo sapiens) (O95633 whole entry, looked up): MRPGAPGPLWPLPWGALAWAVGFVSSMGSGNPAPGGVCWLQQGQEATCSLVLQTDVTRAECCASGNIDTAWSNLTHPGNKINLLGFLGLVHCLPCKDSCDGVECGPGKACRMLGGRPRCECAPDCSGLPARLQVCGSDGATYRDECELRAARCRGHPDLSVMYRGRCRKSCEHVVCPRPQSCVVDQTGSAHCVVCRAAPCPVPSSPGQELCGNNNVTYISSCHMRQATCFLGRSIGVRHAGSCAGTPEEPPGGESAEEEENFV

[19] = target: Dickkopf-related protein 1 (Homo sapiens) (UniProt O94907); assay: small molecules binding DKK1 protein – biochemical, small-molecule microarray, 635 nm fluorescence scan, primary screen (AID 1106); details: higher = more signal;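 note: score merges emission near 667 nm with signal to noise over three replicate slides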
Chain of Dickkopf-related protein 1 (Homo sapiens) (O94907 whole entry, looked up): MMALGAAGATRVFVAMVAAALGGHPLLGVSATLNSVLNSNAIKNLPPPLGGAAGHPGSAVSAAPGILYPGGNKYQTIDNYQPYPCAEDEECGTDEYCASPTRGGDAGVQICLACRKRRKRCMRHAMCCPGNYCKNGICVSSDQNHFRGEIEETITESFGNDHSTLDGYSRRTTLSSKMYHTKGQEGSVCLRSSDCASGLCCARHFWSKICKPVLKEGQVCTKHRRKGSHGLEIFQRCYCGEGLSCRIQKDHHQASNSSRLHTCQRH

[20] = tested on: Inhibin beta A chain (activin A); assay: small molecules binding activin A – biochemical, small-molecule microarray, 635 nm fluorescence scan, primary screen (AID 1107); details: INHBA, higher = more signal;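 note: mouse activin A protein probed at 4.33 µg/mL on printed slides; score merges bound-protein fluorescence near 667 nm with spot signal-to-noise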

SMILES	composite z-score [1]	z-score [2]	z-score [3]	z-score [4]	composite z-score [5]	z-score [6]	composite z-score [7]	composite z-score [8]	composite z-score [9]	composite z-score [10]	composite z-score [11]	composite z-score [12]	composite z-score [13]	z-score [14]	composite z-score [15]	composite z-score [16]	composite z-score [17]	composite z-score [18]	composite z-score [19]	composite z-score [20]
C=C(/C(=C/C[C@@H](OC(=O)c1ccncc1)c1cccc(OCCO)c1)c1cc(C(=O)OC)ccc1OC)C(C)C	1.33	-0.117 (inactive)	-1.22 (inactive)	-0.35 (inactive)	1.54	1.03 (inactive)	0.0233	0.548	0.93	-0.0476	1.57	-0.17	-0.115	-0.71 (inactive)	0.709	0.366	-0.0516	0.59	0.0661	0.635
CC(C)(C)N1CC=CC23O[C@@H]4C=CCCOC(=O)C4[C@H]2C(=O)N(CCCO)[C@@H]3C1=O (stereo not given in full)	-1.49	0.0588 (inactive)	-0.37 (inactive)	-0.199 (inactive)	-1.09	1.04 (inactive)	-0.195	-0.399	-1.7	-0.268	-0.992	1.43	-0.0642	-1.1 (inactive)	-0.681	-0.764	-0.608	-0.788	-0.0177	1.38
CC(C)=CCCC(C)=CC(O)C1C=CC2C(=O)N(c3ccccc3)C(=O)C2N1Nc1ccc([N+](=O)[O-])cc1 (stereo not given)	1.52	-0.706 (inactive)	-0.589 (inactive)	8.22 (active)	3.8	-0.867 (inactive)	0.0634	-0.14	1.12	0.0466	1.29	-0.0499	0.77	0.644 (inactive)	0.74	1.34	0.0387	0.996	-0.4	0.387
COCCCNC(=O)[C@]1(Cc2ccccc2CN=[N+]=[N-])N=C(c2ccc(OCCCO)cc2)O[C@@H]1c1ccccc1CN=[N+]=[N-]	1.51	-0.353 (inactive)	1.34 (inactive)	31.6 (active)	3.17	0.378 (inactive)	0.419	0.342	0.697	0.332	1.59	1.35	1.25	0.438 (inactive)	0.944	1.19	0.119	0.07	-0.214	0.413
CN(C)C(=O)[C@]1(Cc2ccccc2N=[N+]=[N-])N=C(c2ccc(OCCCO)cc2)O[C@@H]1c1ccccc1CN=[N+]=[N-]	1.5	-2.13 (inactive)	-0.393 (inactive)	0.545 (inactive)	3.51	0.35 (inactive)	0.0262	0.821	1.02	-0.0509	0.43	0.189	0.279	-0.891 (inactive)	1.38	1.32	0.243	1.3	0.825	0.764
COC(=O)[C@]1(Cc2ccccc2CN=[N+]=[N-])N=C(c2ccc(OCCCO)cc2)O[C@@H]1c1ccccc1CN=[N+]=[N-]	0.921	-0.456 (inactive)	-1.09 (inactive)	33.5 (active)	2	2.08 (inactive)	0.111	0.435	-0.253	-0.0828	1.14	-0.188	0.835	-0.613 (inactive)	0.468	0.419	-0.267	-0.302	0.127	0.721
COC(=O)[C@@]1(Cc2ccc(OC)cc2)[C@H]2c3cc(C(=O)N4CCCC4)n(CCF)c3C[C@H]2CN1C(=O)c1ccccc1	0.669	0.366 (inactive)	1.13 (inactive)	0.4 (inactive)	3.56	-1.09 (inactive)	1.64	-0.183	1.12	1.37	1.05	2.71	1.56	-2.55 (inactive)	1.35	0.383	1.46	0.942	-0.226	0.823
COc1cccc(C)c1NC(=O)O[C@H]1[C@H](OC(=O)Nc2ccccc2)[C@H](OC(=O)Nc2ccccc2)[C@@H](OC)O[C@@H]1CO	1.55	0.547 (inactive)	1.03 (inactive)	3.23 (inactive)	3.35	-0.721 (inactive)	0.0682	0.203	0.93	-0.125	1.1	0.245	0.708	0.419 (inactive)	0.96	0.0861	-0.0372	0.367	-0.294	0.179
O=C1NC(=O)C2C1C=CC(C(O)c1ccc(-c3ccccc3)s1)N2Nc1ccccn1 (stereo not given)	0.189	-0.3 (inactive)	1.01 (inactive)	0.499 (inactive)	1.76	0.0076 (inactive)	0.129	-0.0414	0.418	-0.0085	0.115	1.09	1.25	1.56 (inactive)	0.475	-0.316	0.559	0.561	0.664	1.18
